p53ts 39C tox: qHTS Screen for Compounds that Selectively Target Cancer Cells with p53 Mutations: Cytotoxicity of p53ts Cells at the Nonpermissive Temperature; H1299-p53A138V viability at 39C, ATP luminescence, 24 h; Potency, µM (highest dose often 46.1 µM), inactives show at the top dose activity change, negative = cell killing, most hits filed as cytotoxic; 130,000 tested, 1.5% active; also: nearly all actives have a fitted effect of over 55% in size
p53ts 32C kill: qHTS Screen for Compounds that Selectively Target Cancer Cells with p53 Mutations: Cytotoxicity of p53ts Cells at the Permissive Temperature | H1299-p53A138V at 32C, ATP luminescence viability, 24 h | AID 924, 2007 | 130,000 tested, 0.93% active | Potency, µM (highest dose often 46.1 µM), for inactives: at the highest dose activity change, negative = cytotoxicity, hits mostly cytotoxic;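 also: 0% = DMSO and -100% = full killing by reference compound; nearly all actives have a fitted effect of over 55% in size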
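Cells: H1299 p53ts (A138V), 600/well, pre-incubated 16–30 h at 37C. Cpd up to 46 uM, 24 h, 32C. Readout: ATPlite luminescence, 20 min RT. Normalization: DMSO vs tamoxifen 100 uM. AC50 by Hill equation.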
Luciferase inh: qHTS Assay for Inhibitors of Firefly Luciferase. purified firefly luciferase, luminescence, 8 min. Potency, µM (doses to about 57.1 µM), for inactives: at the top dose activity change, negative = inhibition, most hits filed as inhibitors. 72,000 tested, 2.2% active; also: nearly all actives have a fitted effect of over 40% in size
Target sequence (P08659 whole entry, looked up): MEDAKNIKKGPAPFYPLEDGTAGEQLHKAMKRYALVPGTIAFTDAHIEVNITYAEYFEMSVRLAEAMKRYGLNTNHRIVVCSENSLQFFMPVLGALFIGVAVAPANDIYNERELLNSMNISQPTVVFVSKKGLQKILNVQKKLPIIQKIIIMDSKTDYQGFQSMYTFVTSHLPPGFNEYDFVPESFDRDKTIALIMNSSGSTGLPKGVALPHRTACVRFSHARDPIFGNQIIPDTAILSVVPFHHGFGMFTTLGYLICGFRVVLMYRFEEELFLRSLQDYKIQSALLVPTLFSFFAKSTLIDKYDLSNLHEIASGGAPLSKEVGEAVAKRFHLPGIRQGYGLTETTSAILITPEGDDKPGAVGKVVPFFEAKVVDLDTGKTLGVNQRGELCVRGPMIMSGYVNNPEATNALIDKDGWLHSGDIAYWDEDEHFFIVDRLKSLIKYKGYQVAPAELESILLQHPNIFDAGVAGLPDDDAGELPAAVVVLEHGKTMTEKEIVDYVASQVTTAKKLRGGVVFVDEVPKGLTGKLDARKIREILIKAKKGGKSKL
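Here, luciferase activity is measured as luminescence following an 8 min room-temperature reaction at 10 uM ATP, pH 7.2. Every library sample is titrated.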
Numbers without * were called inactive; ? = inconclusive; . = not tested or not shown; [ ] = another dose, or the depositor's remark. An excerpt weighted towards active compounds, which were near 2.5% of everything screened. Calls follow the shape of the dose curve; as a rule, active = well fitted curve in the direction sought with a large enough effect; inconclusive = small, poorly fitted or top-dose-only effect, or another doubt; inactive = no such curve, though single readings can be large; an effect the other way counts as inactive or inconclusive. Unless noted, % is scaled to controls: 0 for no effect and ±100 for the full control effect; potency is read from the fitted curve at half-maximal effect.

SMILES	p53ts 39C tox	p53ts 32C kill	Luciferase inh
O=[N+]([O-])c1ccc(S(=O)(=O)Cc2ccccc2)c2nonc12	8%[9.22 µM]	7%[9.22 µM]	-9%[11.4 µM]
NCc1ccc(-c2nc3ccccc3o2)cc1	?	?	-13%
CCCN1Cc2cccc(C(=O)Nc3ccc(CN4CCCC4)cc3)c2C1=O	-5%	-22%	20µM*
C#CC[N+](C)(C)CCCCCCCCCC	-22%	16%	.
O=C(N/N=C/c1cccs1)c1ccc2c(c1)OCO2	10µM*	8.9µM*	.
COc1ccc(C(=O)NCc2nc3ccccc3[nH]2)cc1OC	6%	-2%	1%
CCN(CC)c1ccc(NC(=O)c2cnn3c(C(F)F)cc(-c4ccccc4)nc23)cc1	14%	0%	.
CC(C)=CCC/C(C)=C/CO/N=C1/C[C@@H](O)[C@@H](O)[C@@H]2[C@@H]3C(=O)N(Cc4ccc5c(c4)OCO5)C(=O)[C@H]3CC[C@H]12	9%[9.22 µM]	-1%[9.22 µM]	0%[11.4 µM]
COc1cccc(-c2cc(C(=O)Nc3cccc(O)c3)no2)c1	3.2µM*	2.5µM*	3.2µM*
Cc1nc(-c2ccccc2)sc1-c1ccc(SCC(=O)Nc2cccc(C(F)(F)F)c2)nn1	10µM*	-9%	.
Cc1ccc(-c2nc(Nc3ccccc3)n[nH]2)cc1	-22%	-20%	13µM*
CC(=O)Nc1ccc2nc(-c3cc(C)ccc3C)[nH]c2c1	8%	-3%	.
COc1cc(OC)c(Nc2ncnc3onc(-c4cccc(Cl)c4)c23)cc1Cl	1%	0%	.
COC(=O)c1sccc1S(=O)(=O)N(CC(=O)NCc1ccc(C)cc1)c1ccc(Cl)cc1	-11%	3%	.
CCOc1ccccc1NC(=O)c1ccc2c(Cl)c3c(nc2c1)CCC3	4µM*	?	.
CCc1c(C)nc2cc(-c3ccc(OC)cc3)[nH]n2c1=O	?	?	20µM*
O=C(c1cccs1)c1ccc(-c2cccs2)s1	10µM*	7.9µM*	5µM*
COc1ccccc1CNC(=O)Nc1ccc2c(c1)N(C)C(=O)c1ccccc1S2	3%	16%	.
Cc1ccc(S(=O)(=O)N(CC(=O)O)c2cccc(Cl)c2)cc1	-6%	4%	.
Cc1ccc2nc(-c3cc(NC(=O)COc4ccc(C)c(C)c4)ccc3Cl)oc2c1	13µM*	?	.
CNc1ncnc2c1ncn2[C@@H]1O[C@H](CO)[C@@H](O)[C@@H]1O	11%[20.6 µM]	9%[20.6 µM]	-6%[25.5 µM]
CCCn1c(NCc2ccc3c(c2)OCO3)nc2ccccc21	-10%	-6%	.
Cc1ccc(OCCSc2nc3ccc(NC(=O)COc4ccc(F)cc4)cc3s2)cc1	10µM*	0%	.
COc1ccc(OC)c(NC(=O)CSc2c3c(nc4ccccc24)CCCC3)c1	?	30%	.
O=C(OC1Cc2c(O)cc(O)cc2OC1c1cc(O)c(O)c(O)c1-c1c(C2Oc3cc(O)cc(O)c3CC2OC(=O)c2cc(O)c(O)c(O)c2)cc(O)c(O)c1O)c1cc(O)c(O)c(O)c1 (stereo not drawn)	3%	3%	.
SMILES	p53ts 39C tox	p53ts 32C kill	Luciferase inh
Cc1ccc(C)c(NS(=O)(=O)c2ccc3oc(=O)c4ncn(C)c4c3c2)c1	7.9µM*	?	.
COc1ccc(OC)c(NC(=O)CSc2c3c(nc4cc(Cl)ccc24)CCCC3)c1	?	5%	.
Fc1cccc(CSc2nc3ccncc3[nH]2)c1	10µM*	5µM*	-27%
O=C(COc1ccc(F)cc1)Nc1ccc2nc(SCCOc3ccccc3)sc2c1	9%	-5%	.
CCN(CCNC(=O)C1CCN(Cc2nc(-c3cccc(Cl)c3)oc2C)CC1)c1ccccc1	16µM*	13µM*	0%
Cc1noc(C(=O)Nc2ccc3c(c2)OCO3)c1Cl	-26%	?	13µM*
CCc1ccc(NC(=O)CSc2nc3n[nH]c(C)c3c(=N)n2-c2ccccc2C)cc1	10µM*	-11%	.
CCN1C(=O)[C@H]2[C@H]3[C@H](O)[C@H](O)C/C(=N/OC[C@@H]4O[C@H](c5ccccc5)C=C[C@@H]4Oc4ccc(OC)cc4)[C@@H]3CC[C@@H]2C1=O	8%[9.22 µM]	-10%[9.22 µM]	2%[11.4 µM]
CO[C@@H]1/C=C\CC(=O)N2CCC[C@@H]2C(=O)OC[C@@H](C)C(=O)OC[C@H]1C	10%[9.22 µM]	8%[9.22 µM]	0%[11.4 µM]
C=CC[C@@H]1C=C[C@H](O/N=C2\c3cc(OC)ccc3O[C@H](c3cccc(OC)c3)[C@H]2O)[C@H](CO)O1	-5%[9.22 µM]	-11%[9.22 µM]	0%[11.4 µM]
Cc1cc(C)c2nc(N(Cc3cccnc3)C(=O)CCS(=O)(=O)c3ccccc3)sc2c1	-1%	1%	.
CC(C)CCNC(=O)CSc1c2c(nc3ccc(Cl)cc13)CCCC2	?	5%	.
c1ccc(-c2ccccn2)nc1	-8%	4%	4%
O=c1oc2ccccc2cc1-c1nc2ccccc2o1	?	?	16µM*
Cc1ccc(Cl)cc1NC(=O)CN1C(=O)c2ccccc2Sc2ncccc21	-4%	7%	.
COc1ccccc1CNC(=O)CSc1nc2nc(C)c(Cc3ccccc3Cl)c(C)n2n1	19%	13%	.
CCN(Cc1ccccc1)S(=O)(=O)c1ccc(C(=O)Nc2nnc(-c3ccccc3OC)o2)cc1	13µM*	-2%	1%
C=C1CC[C@@H](O)C/C1=C/C=C1\CCC[C@]2(C)[C@@H]1CC[C@H]2[C@@H](C)CCCC(C)C	.	.	3%[11.4 µM]
CN(C)CCNC(=O)c1ccc(Cn2c(SCc3ccc(F)cc3)nc3cccnc32)cc1	.	-14%	.
Nc1nc2c(c(=O)[nH]1)N=C(CNc1ccc(C(=O)NC(CCC(=O)O)C(=O)O)cc1)CN2 (stereo not drawn)	7%	9%	.
O=C(NCC1CCCO1)c1ccccc1-c1nc(-c2ccc(Cl)cc2)no1 (stereo not drawn)	-15%	-17%	?
CCN1C(=O)[C@@H]2[C@H]3C(=CC[C@@H]2C1=O)C1(OCCCO1)[C@H]1O[C@@H]1[C@H]3O	2%[9.22 µM]	1%[9.22 µM]	-2%[11.4 µM]
COc1ccc(Cl)cc1NC(=O)CN(c1cc(C)cc(C)c1)S(=O)(=O)c1c(C)n[nH]c1C	?	-4%	.
Nc1cccc(S(=O)(=O)O)c1	5%	7%[1.84 µM]	.
Cc1ccc(N(CC(C)C)S(=O)(=O)c2nnc(NC(=O)c3cccs3)s2)cc1	-12%	0%	.
SMILES	p53ts 39C tox	p53ts 32C kill	Luciferase inh
Cc1c(C(=O)OC2CCCCCC2)[nH]c2c1C(=O)CC(c1ccccc1)C2 (stereo not drawn)	-13%	-6%	.
CO[C@H]1COC(=O)C/C=C\[C@H](C)[C@@H](OC)COC(=O)[C@@H](C)NC(=O)C/C=C\[C@@H]1C	3%[9.22 µM]	1%[9.22 µM]	2%[11.4 µM]
O=C(Nc1ccc2nc(-c3cccs3)[nH]c2c1)c1cccs1	?	?	13µM*
Cc1ccccc1-c1ccc2ncnc(NCc3cccs3)c2c1	-12%	16%	1%[2.29 µM]
Cc1ccc(C)c(N2CCN(C(=O)C3CCN(C(=O)c4cc5sccc5n4C)CC3)CC2)c1	-26%	28%	.
Cc1ccc(-n2nc3ccc(N)cc3n2)cc1	7.9µM*	7.9µM*	2µM*
Cc1cc2ncc(-c3ccc(Cl)cc3)c(N)n2n1	?	?	13µM*
CC(C)CC(=O)Nc1c(C(=O)N2CCN(c3ccccc3)CC2)oc2ccccc12	17%	-10%	.
CCc1cccc(NC(=O)c2ccc3c(=O)n4nc(Nc5ccccc5OC)sc4nc3c2)c1	5µM*	3.2µM*	.
c1ccc(-c2nc3ccccc3s2)nc1	-28%	?	?
O=C(CSc1nnc(COc2ccccc2)o1)Nc1cc(C(F)(F)F)ccc1Cl	-3%	3%	.

High-throughput results deposited in PubChem BioAssay by National Center for Advancing Translational Sciences (NCATS).
